# PubChem BioAssay (NCI)
# About 79,000 compounds went through this panel and 15% of them were active in at least one assay; those are over-represented in the sample as a whole. Values without a mark were called inactive. Active and inactive are the calls of the source. Cut-off read from the data, not from the text of the source: active = growth inhibition above about 70%; inactive = the rest.
# Tests used:
# [1] = NCI Yeast Anticancer Drug Screen. Data for the rad50 strain (AID 155);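 note: 0% = growth of vehicle-only cultures of the same strain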; settings: S. cerevisiae rad50 strain growth inhibition; at 50.0 µM; stronger effect = higher value
# Method in brief: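 Cells are treated with compound, grown, and their growth is then scored against vehicle-only cultures of the same repair-deficient yeast strain.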
# [2] = NCI Yeast Anticancer Drug Screen. Data for the mec2-1 strain (AID 157); settings: S. cerevisiae mec2-1 strain, at 50.0 µM, stronger effect = higher value
# Method in brief: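 Compounds were applied to mec2-1 yeast cells. Their growth was then compared with that of vehicle-treated cultures to give growth inhibition.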
# [3] = NCI Yeast Anticancer Drug Screen. Data for the sgs1 mgt1 strain (AID 161);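 note: 0% = growth of cultures given vehicle only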; settings: S. cerevisiae sgs1 mgt1 strain, at 50.0 µM, stronger effect = higher value
# Method in brief: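 Growth of a repair-deficient yeast mutant was monitored after compound treatment and expressed as inhibition relative to vehicle-treated cultures.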
# [4] = NCI Yeast Anticancer Drug Screen. Data for the cln2 rad14 strain (AID 165);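 note: 0% = growth equal to vehicle treated cultures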; settings: S. cerevisiae cln2 rad14 strain, at 50.0 µM, stronger effect = higher value
# Method in brief: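 Strain: cln2 rad14 yeast, altered in cell cycle control and DNA damage repair. Read-out: growth inhibition vs vehicle.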
# [5] = NCI Yeast Anticancer Drug Screen. Data for the bub3 strain (AID 167); settings: S. cerevisiae bub3 mutant strain, at 50.0 µM, stronger effect = higher value
# Method in brief: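 Part of a panel of yeast mutants defective in DNA damage repair or cell cycle regulation. Each strain is grown with compound, and inhibition is calculated relative to solvent-treated cultures.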
# [6] = NCI Yeast Anticancer Drug Screen. Data for the mlh1 rad18 strain (AID 175); settings: S. cerevisiae mlh1 rad18 strain growth inhibition; at 50.0 µM; stronger effect = higher value
# Method in brief: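 A repair-deficient yeast strain is exposed to test compound, and growth is scored relative to vehicle-treated controls.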
Compound,growth inhibition [1],growth inhibition [2],growth inhibition [3],growth inhibition [4],growth inhibition [5],growth inhibition [6]
CCOc1cc2c(cc1C(C)c1ccc(OCc3ccccc3)cc1)OCO2 (stereo unspecified),6.55%,3.55%,2.7%,1.25%,-2.1%,-20.1%
CC1CCC2C(C)(C)CC3(C)CCC1C23O (stereo unspecified),29.9%,45.5%,81% (active),30.4%,61.6%,83.2% (active)
O=c1c(-c2ccccc2)coc2ccccc12,-9%,1.45%,8.15%,-52%,-14.3%,0.15%
CCC(C)C(=O)OCC1(c2ccc(C)cc2OC(=O)C(C)C)CO1 (stereo unspecified),15.7%,-2.45%,19.2%,-1%,-6%,12.2%
Clc1ccccc1-c1c2ccccc2cc2c1ccc1ccccc12,-12.1%,-14.5%,-7.75%,-0.85%,5.45%,-4.7%
COC(=O)C1CC(=O)CCC1c1ccccc1 (stereo unspecified),1.5%,-7.25%,-16.1%,-6.45%,-7.55%,-16.6%
C(#[C][Sn]([c]1ccccc1)([c]1ccccc1)[c]1ccccc1)c1ccccc1,98.3% (active),95.5% (active),97.8% (active),98.5% (active),98.8% (active),98.6% (active)
Cc1ncc([N+](=O)[O-])n1CCNC(=O)CCC(=O)NCCCn1ccnc1[N+](=O)[O-],-16.1%,-22.9%,-1.45%,21.7%,-31.8%,14.9%
CC(=O)NCC(=O)O,3.7%,-8.75%,-35.1%,-7.1%,-9.6%,-10.1%
CC1(C)CC(c2c[nH]c3ccccc23)=CC2=Nc3ccccc3C21O (stereo unspecified),-41.9%,6.7%,3.8%,15%,2.65%,16.7%
Nc1[nH]n(-c2ccccc2)c(=O)c1/C=N/C(=S)N=Nc1c(O)[nH]c2ccccc12,1.5%,-0.3%,41%,1.5%,9.35%,24.8%
O=C1CN(/N=C/c2ccc(-c3ccc(F)cc3)o2)C(=O)N1,10.4%,-0.15%,-20.9%,-26.6%,5.05%,-3.45%
O=C(NCc1ccc(Cl)c(Cl)c1)Nc1ccccc1F,11%,11.1%,6.1%,9.65%,20.4%,7.05%
CCC(C(=O)NC(C)c1ccc(-c2ccccc2)cc1)c1ccccc1 (stereo unspecified),5.1%,7.55%,10%,13.2%,12.5%,-4.7%
CN(C)CCCc1c2ccccc2nc2ccc(Cl)cc12,12.5%,4.5%,-10%,-2.65%,2.65%,26.5%
CCCCN=CC(Cl)(Cl)C(=O)OCC,-13.2%,-21.6%,-8.35%,4.05%,-10.9%,-19.7%
COC(=O)C1c2ccccc2CC(=O)N1N (stereo unspecified),-2.7%,-8.5%,-20.6%,8.25%,7.05%,9.15%
Nc1ccccc1CCO,14.5%,-6.75%,30.9%,13.2%,-5.8%,19.5%
Nc1nc(C(F)(F)F)nc(N)c1N,7.6%,11%,15.1%,3.2%,-5.95%,14.6%
COC(=O)C1=C(C(=O)OC)SC(=C2c3ccsc3-c3sccc32)S1,-31.3%,-6.2%,-7.45%,19%,1.3%,-4.5%
CCOC(=O)CC(CSCP(=O)(OCC)OCC)C(=O)OCC (stereo unspecified),5.15%,-1.35%,13.2%,3.4%,9.55%,16.2%

Compound,growth inhibition [1],growth inhibition [2],growth inhibition [3],growth inhibition [4],growth inhibition [5],growth inhibition [6]
CCCCOc1n[nH]c(=O)c2ccccc12,-2.4%,-13%,-3.65%,-25.4%,-7.9%,8.6%
NCCCCC(C(=O)NCC(=O)O)N(C(=O)OCc1ccccc1)C(=O)OCc1ccccc1 (stereo unspecified),-2%,-4.6%,-0.55%,-33.1%,-2.2%,-2.05%
CCCCCCCCCCCCCCCCCCc1c(C)cc(C)cc1C,3.7%,23.2%,3.7%,33.3%,3.55%,4.3%
CCOC(=O)NC(C(F)(F)F)(C(F)(F)F)P(=O)(OC(C)C)OC(C)C,-23%,-11.6%,-12.4%,31.1%,3.65%,1.65%
Clc1cccc(Cl)c1C1SCc2nc3ncccc3n21 (stereo unspecified),14.1%,16.6%,34.4%,16.9%,10.6%,0.4%
CCOC(=O)/C=C/c1ccc([N+](=O)[O-])cc1,23.6%,26.6%,9.15%,2.55%,-1.9%,-0.05%
NC(=O)c1cc(Cl)ccc1O,14.5%,12.5%,18.4%,3.1%,-4.05%,11.6%
CC1=Nc2nc3ccccc3n2C(C)(C)C1,14.6%,18.8%,11.6%,-3.95%,-0.2%,-34.1%
O=C(Nc1nc(C23CC4CC(CC(C4)C2)C3)cs1)c1cc2ccccc2oc1=O,-1.45%,-26.5%,-3.45%,-30.4%,-23.9%,-17.4%
O=C(NCCNCCNC(=O)C(F)(F)F)C(F)(F)F,-9.75%,-16.9%,-4.4%,12.8%,-1.5%,-41.6%
O=C(O)C(O)C(O)C(O)C(O)C(=O)O (stereo unspecified),7.35%,-13.1%,12%,-1.55%,-5.1%,3.15%
COc1c(NC(=O)c2ccc(Cl)c(Cl)c2)cccc1[N+](=O)[O-],7.6%,-9.1%,3.35%,-2.85%,1.3%,-1.3%
CN(/N=C/c1ccccc1)c1nnnn1-c1ccccc1,3.2%,-5.7%,-5.85%,33%,0.6%,9.9%
Cc1nc(-c2ccc([N+](=O)[O-])cc2)cn2c1nc1ccccc12,-26.9%,-33%,-34.1%,-67.6%,-4.25%,-17.8%
CCOC(=O)NC(C)(C)CN(CCO)C(=O)OCC,-5.9%,-3.4%,1.4%,-4.9%,-21.9%,-8.7%
CCOC(=O)C1C/C(C)=C(/C)SCCCS1 (stereo unspecified),18.8%,3.2%,-5.5%,21.1%,5.05%,-67.2%
O=C(O)Cn1c(=O)ccc2ccccc21,4.4%,-3.25%,-8.55%,-37.7%,-7.7%,4.9%
CC(=O)OC1=C(OC(C)=O)N(S(=O)(=O)c2ccc(C)cc2)CCc2ccccc21,31.4%,20.4%,36.6%,26.5%,6.5%,36%
COc1ccc(C2(C)OC(=O)c3ccccc32)c2ccccc12 (stereo unspecified),71% (active),49.9%,46.3%,39.2%,73.2% (active),65.7%
CC(C)(CN1C(=O)C(Cl)=C(Cl)C1=O)CN1C(=O)C(Cl)=C(Cl)C1=O,1.7%,-5.6%,6.3%,-20.8%,-5.8%,9.2%
